# Experimental data as given in PMC10163288.
# The list is a sample of the results. No count for the full screen is at hand. Values without a mark were called inactive.
# B1: il10ra_site1_sap_19_mot_2fa031a62b9321f410fa37cb4b35ac9e_0001_af2_000000160_0001_1_14_H_._HHH_b2_08251_af2_0001_0000200005_0000002_0_0001 (protein)
# chain: SSSSSDQEEAVELSLEAFRLALRGDPEEARRVLEEALELAEEAGDERMAKVIRDMLRALSSSSSS
# B2: il10ra_site1_normal_mot_HHH_b2_00475_000000107_0001_44_57_H_._HHH_b2_01638_af2_0001_0000200008_0000002_0 (protein)
# chain: SSSSEEEQRVAELLFRALRLLAEGNPEEAEKVVEEAQKLAEENNDEELRKYVEILRHFIESHSSS
# B3: il10ra_site1_sap_16_mot_8756ee2cf497b5429c717dfc0c0bcfd6_0001_000000186_0001_1_13_H_._HHH_b1_03338_0001_0000100002_0000003_0_0001 (protein)
# chain: SSSSTLEWSVKFMLEIVEELLERGDKEKAEHLLEALLRHLKEAGDPELLREVEELLEEVRKSSSS
# B4: il10ra_site1_normal_mot_HHH_b2_02116_af2_000000165_0001_41_55_H_._HHH_b1_06457_0001_0000100001_0000001_0 (protein)
# chain: SSSDHERAVELLLRAAEIAFERGNPHQARAAIRLAREIAERINDEELEELVEEVERRLEESSSSS
# B5: il10ra_site1_sap_14_mot_HHH_b1_08411_af2_000000053_0001_1_20_H_._HHH_b1_08108_0001_0000200028_0000001_0_0001 (protein)
# chain: SSSSSSDEYREAYELIEEAFHIEDEEEARELLEEAKELAERAGNWALRFAIQLLLEDLSSSSSSS
# B6: il10ra_site1_sap_24_mot_HHH_b1_06912_af2_000000235_0001_1_15_H_._HHH_b1_04651_0001_0000100003_0000001_0_0001 (protein)
# chain: SSSSDQELYRKVEELIEEAIELQRRGNPEEARRLLEELLEELEELNNPNMLYNVRHLLKAISSSS
# B7: il10ra_site1_sap_19_mot_HHH_b1_05021_af2_000000167_0001_42_56_H_._HHH_b1_02196_0001_0000400015_0000002_0_0001 (protein)
# chain: SSSSDAEEYLREVAVELLELFREGDPEKAEELLEEAREFLEEKGNRELVRMIEFQFRASEWSSSS
# B8: il10ra_site1_normal_mot_HHH_b1_02397_af2_000000085_0001_39_57_H_._HHH_b1_03194_0001_0000100004_0000002_0 (protein)
# chain: SSSSSSDVEELLERLEELLEEGNHEEAARLLQEALRHAFRNSDPELLKELHEFAKRLASSSSSSS
# B9: il10ra_site1_sap_15_mot_HHH_b1_03531_000000273_0001_41_54_H_._HHH_b2_00993_0001_0000200012_0000001_0_0001_af2pred_0001 (protein)
# chain: SSSSTEEEIRELLEEVEELIERGNNHEAAKLLKKLAELISELNNDELLKELRELAQLVIRVSSSS
# B10: il10ra_site1_normal_mot_HHH_b1_06789_af2_000000041_0001_1_20_H_._HHH_b2_03029_0001_0000300011_0000002_0 (protein)
# chain: SSSSSAEYLVRQALKAAKRLYEQGDPERAKEAIEIAENLARNANNPELEKLVEEFAEELENSSSS
# B11: il10ra_site1_normal_mot_HHH_b2_00033_000000036_0001_41_54_H_._HHH_b1_00990_0001_0000100001_0000001_0 (protein)
# chain: SSSDETEEASELAAEAIRLAIRLGDEEIFQELWELFKLVIREGDPEVTERLEELLEELRERSSSS
# B12: il10ra_site1_sap_20_mot_HHH_b1_02766_af2_000000078_0001_42_56_H_._HHH_b2_04892_0001_0001000047_0000001_0_0001 (protein)
# chain: SSSSDELSEEAMKLIERASELDQNGNPEEAKEVLERAEELAEEAGNRVLAWNIRFLLRRLSSSSS
# B13: il10ra_site1_sap_22_mot_HHH_b2_03328_af2_000000127_0001_1_19_H_._HHH_b1_06177_0001_0000200023_0000001_0_0001 (protein)
# chain: SSSSTQELYELLRRIVELDHKGNLEEAERLLEELEELARERNDPNIRMQVEFLEEIIRRNLSSSS
# B14: il10ra_site1_normal_mot_HHH_b1_04514_000000156_0001_1_18_H_._HHH_b1_03241_0001_0000100007_0000001_0 (protein)
# chain: SSSSYEEVKELIEEIIELAREGNPEEAEKVLRELERLAEELNNPAIRFVVRLLEEVIERQSSSSS
# B15: il10ra_site1_sap_15_mot_HHH_b2_02354_af2_000000157_0001_40_56_H_._HHH_b1_07270_0001_0000500051_0000001_1_0001 (protein)
# chain: SSSSSEQERAALRFAKWLIEIIEETGNPSARRSLEVMLWLLERINSEEAEELLKEAEELLSSSSS
# B16: il10ra_site1_normal_mot_39ab2cb694c8b9c1dc7e65c0d672c93e_0001_000000036_0001_53_65_H_._HHH_b1_05574_0001_0000300023_0000001_0 (protein)
# chain: SSSSSEEERIEELIEEAKELLERGNPEEALELVLEALRLAYQNRNAELLQELWRLAKEIASSSSS
# B17: il10ra_site1_normal_mot_HHH_b2_05548_000000224_0001_41_54_H_._HHH_b1_07835_0001_0000100002_0000002_0_af2pred_0001 (protein)
# chain: SSSSSDEEVEQLLEEAERLLKEGNPEEAAKVVAKAAELALELGNVELIKLVVELLRLIANSSSSS
# B18: il10ra_site1_normal_mot_HHH_b1_00999_000000080_0001_41_55_H_._HHH_b1_01870_0001_0000600018_0000001_0 (protein)
# chain: SSSSSSSEEEVEELLEEAKEIDDPREAARVLQEATHIALRNQNPELLRLVWEVVKRLGSSSSSSS
# Target: il10ra, Q13651
# Assay: yeast display titration
# il10ra, Q13651, sequence (Q13651 whole entry): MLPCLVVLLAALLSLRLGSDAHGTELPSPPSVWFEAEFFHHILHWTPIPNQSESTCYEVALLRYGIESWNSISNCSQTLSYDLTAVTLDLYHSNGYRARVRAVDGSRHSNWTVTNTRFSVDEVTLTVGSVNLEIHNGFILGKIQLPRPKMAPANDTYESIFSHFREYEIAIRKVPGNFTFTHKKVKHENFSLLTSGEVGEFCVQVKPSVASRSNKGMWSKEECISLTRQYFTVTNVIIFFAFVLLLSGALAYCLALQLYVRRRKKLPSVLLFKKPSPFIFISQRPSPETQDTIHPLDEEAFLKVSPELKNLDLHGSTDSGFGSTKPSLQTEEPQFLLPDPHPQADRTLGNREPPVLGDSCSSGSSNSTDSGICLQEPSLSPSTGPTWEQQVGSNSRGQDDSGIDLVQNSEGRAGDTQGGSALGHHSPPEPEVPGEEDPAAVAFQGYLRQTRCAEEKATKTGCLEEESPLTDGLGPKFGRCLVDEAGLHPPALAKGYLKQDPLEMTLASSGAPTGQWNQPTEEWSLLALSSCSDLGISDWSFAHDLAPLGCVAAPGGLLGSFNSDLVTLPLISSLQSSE
row,Binder,apparent Kd
1,B1,no binding seen
2,B2,no binding seen
3,B3,no binding seen
4,B4,no binding seen
5,B5,no binding seen
6,B6,no binding seen
7,B7,no binding seen
8,B8,no binding seen
9,B9,no binding seen
10,B10,no binding seen
11,B11,no binding seen
12,B12,no binding seen
13,B13,> 1.76 µM
14,B14,> 0.786 µM
15,B15,no binding seen
16,B16,no binding seen
17,B17,no binding seen
18,B18,no binding seen
